# Data reported in PubChem BioAssay AID624309 (Sanford-Burnham Center for Chemical Genomics, 2012).
# About 260 (13%) of roughly 2,000 compounds were called active. Not all results are given here. Values without a mark were called inactive. Cut-off read from the data, not from the text of the source: active = inhibition mostly above about 42% (no sharp cut-off); inactive = mostly below about 42%.
# System: Nicotinate mononucleotide adenylyltransferase NadD (Staphylococcus aureus N315)
# Assay: S. aureus NadD enzyme activity blockers – biochemical, colorimetric, single concentration, confirmation (AID 624309)
# Conditions: purified S. aureus NadD, colorimetric enzyme assay; at 20 µM; stronger effect = higher value
row,SMILES,inhibition
1,Cc1cc(C)c2nc(-c3cccnc3)cc(C(=O)Nc3ccc(S(=O)(=O)Nc4onc(C)c4C)cc3)c2c1,64% (active)
2,Cc1nn(-c2ccccc2)c(C)c1/C=N/NC(=O)CSc1nc2ccccc2c(=O)n1-c1ccccc1,8.17%
3,COc1cccc2sc(NNC(=O)c3nc4ccccc4s3)nc12,43.7%
4,CC1(OC(=O)C2CCCC2)C(=O)C=C2C=C(c3ccc(C#N)cc3)OC=C2C1=O (centres undefined),73.5% (active)
5,COc1ccccc1/C=C/C=N/n1c(-c2ccc(Cl)cc2Cl)n[nH]c1=S,17.4%
6,O=C(CSc1nc2ccccc2c(=O)[nH]1)Nc1nc(-c2ccc(Br)cc2)cs1,6.59%
7,CCOc1ccc(CCN2C(=S)N([C@@H](CC(C)C)CN3CCC[C@@H]3CN3C(=S)NC[C@@H]3Cc3ccc(O)cc3)C[C@@H]2Cc2ccc(O)cc2)cc1,29.1%
8,CCOC(=O)C1=C(C)Nc2sc(C(=O)c3ccc(Br)cc3)c(N)c2C1c1ccc(C(=O)OC)cc1 (centres undefined),8.7%
9,COc1ccc(C2=NN(C(=O)CSc3nc(=O)n4ccc(C)cc4n3)C(c3ccc(C)cc3)C2)cc1 (centres undefined),18.2%
10,Cc1ccc(/C=C/C(=O)Nc2ccc([N+](=O)[O-])c(NC(=O)/C=C/c3ccc(C)o3)c2)o1,60.6% (active)
11,NC(=O)c1ccc(NC(=O)COC(=O)c2c3c(nc4ccccc24)/C(=C\c2ccc4c(c2)OCO4)CCC3)cc1,45.2%
12,CCC(NC(=O)c1cc(COc2ccc(F)c(F)c2)on1)c1ccncc1 (centres undefined),2.18%
13,Cc1noc(/C=C/c2ccco2)c1S(=O)(=O)N1CCC(C(=O)N2CCc3ccccc32)CC1,4.7%
14,Cn1cncc1C#Cc1c(-c2ccsc2)sc2ccccc12,9.54%
15,CC(C)CC1C(=O)N(Cc2cn(Cc3ccco3)nn2)CCS(=O)(=O)N1Cc1ccc(-c2ccc(Cl)c(Cl)c2)cc1 (centres undefined),35%
16,CCOC(=O)c1ccccc1N1C(=O)C2Sc3[nH]c(=O)sc3C(/C=C/c3ccccc3)C2C1=O (centres undefined),57.6% (active)
17,COc1ccc(Br)cc1/C=N/Nc1ccc(S(=O)(=O)Nc2ccccc2C(=O)O)cc1[N+](=O)[O-],73.9% (active)
18,NNc1cccc(C=Cc2ccccc2)cc1=O,39.5%
19,O=C(COc1ccc([N+](=O)[O-])cc1)Nc1ccc(N2CCCC2)cc1,-0.14%
20,O=C(Cc1csc(Nc2nc(=S)[nH]c3ccccc23)n1)NCCCN1CCN(c2cccc(Cl)c2)CC1,33.7%
21,COCCCn1c(=O)/c(=C/c2ccccc2OC(C)C)s/c1=C(\C#N)C(=O)Nc1ccc(C(=O)O)cc1,12.9%
22,COc1ccc(C(=O)/C=C/c2ccc(-c3ccccc3)cc2)cc1CSCC(=O)O,46.5%
23,Cc1cc(C)c(S(=O)(=O)NN=C2c3ccccc3[C@H]3Cc4csc[n+]4[C@@H]23)c(C)c1,30.1%
24,CCCCCCC(=O)Nc1nc(C)c(-c2csc(Nc3cc(Cl)ccc3OC)n2)s1,5.75%
25,CCOc1ccc2nc(/N=C/c3nc(-c4ccccc4)oc3O)sc2c1,5.96%

row,SMILES,inhibition
1,O=C1NC[C@H](Cc2ccc(O)cc2)N(C[C@@H]2CCCN2C[C@H](Cc2ccccc2)N2C[C@H](Cc3ccccc3)N(CC3CCCCC3)C(=O)C2=O)C1=O,38.1%
2,O=C(CSc1nc(Nc2ccccc2)nc(N2CCOCC2)n1)Nc1cc(Cl)ccc1O,43.2%
3,Cc1cc(O)c(C(=O)/C=C/c2c(F)c(F)c(F)c(F)c2F)c(=O)o1,12.9%
4,Nc1[nH]c(=S)nc2nc(-c3ccccc3)c(-c3ccccc3)nc12,38.5%
5,C#Cc1cc(N2CCN(C(=O)c3ccoc3)CC2)n2nc(-c3cccc(Cl)c3)cc2n1,25.9%
6,CC(C)Oc1ccc(/C=C(\NC(=O)/C=C/c2ccco2)C(=O)NCCc2nc3ccccc3[nH]2)cc1,37.9%
7,C/C(=N\NC(=O)CNc1cccc2ccccc12)c1ccc(Br)s1,8.07%
8,O=C(NCC(=O)N1CCN(c2ccccc2O)CC1)c1ccc2ccccc2c1,34.8%
9,COc1ccc(-c2nn(-c3ccccc3)cc2/C=N/Nc2ccccn2)cc1OC,5.86%
10,CCc1ccc(-n2c(=S)sc3c(=O)n(-c4ccccc4OC)c(=S)[nH]c32)cc1,5.54%
11,c1ccc(-c2nccc(-c3ccc(-n4cnc5ccccc54)cc3)n2)nc1,16.5%
12,NS(=O)(=O)c1ccc(NC(=O)COC(=O)c2c3c(nc4ccccc24)/C(=C\c2ccc4c(c2)OCO4)CCC3)cc1,74.4% (active)
13,S=c1[nH]nc(Nc2ccccc2)s1,45.2%
14,COc1ccc(Cl)cc1C(=O)NNC(=S)NC(=O)/C=C/c1ccco1,-2.56%
15,Cc1ccc(-c2cc(C(=O)N/N=C/C=C/c3ccco3)c3ccccc3n2)cc1C,4.81%
16,Cc1ccc(Cc2cnc(NC(=O)/C(C#N)=C/c3ccc(-c4cccc([N+](=O)[O-])c4)o3)s2)cc1,5.75%
17,COC(=O)c1ccc2nc(-c3ccc(C)cc3)c(Cc3ccc(OC)cc3C)n2c1,12.6%
18,CCCCCCc1cc2cc(-c3nnc(-c4ccccc4)o3)c(=O)oc2cc1O,-1.61%
19,N#CCC(=O)Nc1ccc(C(=O)OCC(=O)Nc2sc3c(c2C#N)CCCC3)cc1,24.8%
20,Cc1ccc(Nc2nc(-c3sc(NC(=O)c4ccccc4)nc3C)cs2)cc1,38.5%
21,O=C(COc1ccc(/C=N/NC(=O)c2ccc(O)cc2)cc1)Nc1ccc([N+](=O)[O-])cc1,15.9%
22,NC(c1csc(NC(=O)Nc2ccccc2Oc2ccccc2)n1)c1ccccc1Cl (centres undefined),25.9%
23,CCN(CC)C(=O)c1sc2nc(-c3ccccc3)ccc2c1N,-11.1%
24,Cc1cc2nc(-c3ccco3)c(Cc3cccc(F)c3)n2c(C)c1Br,22.4%
